Reference: PubChem BioAssay AID1159580 (chemical genetic matrix, 2015)
Several values for one entry are separate records, joined by “and”; a condition that tells them apart may be missing. Identical values can stand only once. About 2,000 (36%) of roughly 5,500 compounds were called active. Another 18% or so got no clear call; they are omitted. No stated cut-off is given here; in the data, active means normalized growth mostly below about 0.91 (no sharp cut-off); inconclusive means no clear call, values can overlap the other calls; inactive means mostly above about 0.92. The list shows a part of the results. A structure can be active in one record and inactive in another.

Assay: chemical genetic growth profiling, strain panel (AID 1159580);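 further: tested at 20 µM; growth read once vehicle control cultures reached saturation at 30 °C; 1 = growth at the plate median or of vehicle wells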
Conditions: growth OD
[1] = S. cerevisiae deletion strains, locus YAL013W, strain DEP1, stronger effect = lower value
[2] = S. cerevisiae deletion strains, locus YAL040C, strain CLN3, stronger effect = lower value
[3] = S. cerevisiae deletion strains, locus YCL061C, strain MRC1 (second series), stronger effect = lower value
[4] = S. cerevisiae deletion strains, locus YDR363W, strain ESC2, stronger effect = lower value
[5] = S. cerevisiae deletion strains, locus YER002W, strain NOP16, stronger effect = lower value
[6] = S. cerevisiae deletion strains, locus YJR075W, strain HOC1, stronger effect = lower value
[7] = S. cerevisiae deletion strains, locus YNL153C, strain GIM3, stronger effect = lower value
[8] = S. cerevisiae deletion strains, locus YNL175C, strain NOP13, stronger effect = lower value
[9] = S. cerevisiae deletion strains, locus YNL197C, strain WHI3, stronger effect = lower value
[10] = S. cerevisiae deletion strains, locus YNL224C, strain SQS1, stronger effect = lower value
[11] = S. cerevisiae deletion strains, locus YOR083W, strain WHI5 (second series), stronger effect = lower value
[12] = S. cerevisiae deletion strains, locus YPL055C, strain LGE1, stronger effect = lower value
[13] = S. cerevisiae deletion strains, locus YDL101C, strain DUN1, stronger effect = lower value
[14] = S. cerevisiae deletion strains, locus YDR150W, strain NUM1, stronger effect = lower value
[15] = S. cerevisiae deletion strains, locus YHR030C, strain SLT2, stronger effect = lower value
[16] = S. cerevisiae deletion strains, locus YPL241C, strain CIN2, stronger effect = lower value

Measured: normalized growth

CC(C)[C@@H](CO)Nc1nc(Nc2cccc(Cl)c2)c2ncn(C(C)C)c2n1
inactive: [1] 1.01 | [2] 1.01 | [3] 1.01 | [4] 1.02 | [5] 1.04 | [6] 1.02 | [7] 0.894 | [8] 0.982 | [9] 0.994 | [10] 0.989 | [11] 0.913 | [12] 1.02

COc1cc2ncnc(Nc3cccc(Cl)c3)c2cc1OC
0.562 (active) and 0.979 (inactive): S. cerevisiae deletion strains, locus YMR307W, strain GAS1, stronger effect = lower value
active: S. cerevisiae deletion strains, locus YDL134C, strain PPH21, stronger effect = lower value 0.877 | S. cerevisiae deletion strains, locus YEL061C, strain CIN8, stronger effect = lower value 0.834 | S. cerevisiae deletion strains, locus YLR085C, strain ARP6, stronger effect = lower value 0.46 | S. cerevisiae deletion strains, locus YML094W, strain GIM5, stronger effect = lower value 0.828 | S. cerevisiae deletion strains, locus YNR030W, strain Alg12, stronger effect = lower value 0.82 | [16] 0.831 | S. cerevisiae deletion strains, locus YPR135W, strain CTF4, stronger effect = lower value 0.533
inactive: [1] 0.962 and 0.936 | [2] 1.03 | S. cerevisiae deletion strains, locus YBR229C, strain ROT2, stronger effect = lower value 0.962 | [3] 0.987 | S. cerevisiae deletion strains, locus YCL061C, strain MRC1, stronger effect = lower value 0.956 | [13] 0.985 | [14] 0.915 and 0.999 | [4] 0.968 | [5] 0.976 | S. cerevisiae deletion strains, locus YGR078C, strain PAC10, stronger effect = lower value 0.968 and 0.958 | S. cerevisiae deletion strains, locus YGR229C, strain SMI1, stronger effect = lower value 0.97 | [15] 0.882 | S. cerevisiae deletion strains, locus YHR087W, strain rtc3, stronger effect = lower value 0.95 | [6] 0.906 | S. cerevisiae deletion strains, locus YLR039C, strain RIC1, stronger effect = lower value 1.03 | S. cerevisiae deletion strains, locus YLR058C, strain SHM2 (second series), stronger effect = lower value 0.981 | S. cerevisiae deletion strains, locus YLR262C, strain YPT6, stronger effect = lower value 1.02 | S. cerevisiae deletion strains, locus YMR219W, strain ESC1, stronger effect = lower value 0.986 | S. cerevisiae deletion strains, locus YMR263W, strain SAP30, stronger effect = lower value 0.91 | [7] 0.974 | [8] 0.954 | [9] 0.982 | [10] 0.965 | S. cerevisiae deletion strains, locus YNL298W, strain CLA4 (second series), stronger effect = lower value 0.883 | S. cerevisiae deletion strains, locus YNL322C, strain KRE1, stronger effect = lower value 0.99 | [11] 0.89 | [12] 0.815 and 0.967 | S. cerevisiae strains, strain wild type, stronger effect = lower value 0.926

CN(C)c1cc2c(Nc3ccc4c(cnn4Cc4ccccc4)c3)ncnc2cn1
inactive: [1] 0.994 | [2] 0.971 | [3] 1.01 | [14] 1.01 | [4] 0.998 | [5] 0.98 | [6] 1.01 | S. cerevisiae deletion strains, locus YNL128W, strain TEP1, stronger effect = lower value 1 | [8] 0.995 | [9] 1 | [10] 1.02 | [11] 0.954 | [16] 1

COc1cc(C2CC(=S)Nc3ccccc3S2)cc(OC)c1OC (configuration not stated)
inactive: S. cerevisiae deletion strains, locus YAR019C, strain CDC15, stronger effect = lower value 0.99 | S. cerevisiae deletion strains, locus YBL105C, strain PKC1, stronger effect = lower value 0.986 | S. cerevisiae deletion strains, locus YBR135W, strain CKS1, stronger effect = lower value 0.993 | S. cerevisiae deletion strains, locus YBR136W, strain MEC1, stronger effect = lower value 0.992 | S. cerevisiae deletion strains, locus YBR160W, strain CDC28, stronger effect = lower value 1 | S. cerevisiae deletion strains, locus YDL017W, strain CDC7, stronger effect = lower value 0.998 | S. cerevisiae deletion strains, locus YDL028C, strain MPS1, stronger effect = lower value 0.981 | [13] 0.987 | S. cerevisiae deletion strains, locus YDL108W, strain KIN28, stronger effect = lower value 0.978 | S. cerevisiae deletion strains, locus YDL132W, strain cdc53, stronger effect = lower value 0.999 | S. cerevisiae deletion strains, locus YDL214C, strain PRR2, stronger effect = lower value 0.923 | S. cerevisiae deletion strains, locus YDR052C, strain DBF4, stronger effect = lower value 0.995 | S. cerevisiae deletion strains, locus YDR054C, strain cdc34, stronger effect = lower value 0.986 | S. cerevisiae deletion strains, locus YDR226W, strain ADK1, stronger effect = lower value 0.99 | S. cerevisiae deletion strains, locus YDR477W, strain SNF1, stronger effect = lower value 0.969 | S. cerevisiae deletion strains, locus YER123W, strain YCK3, stronger effect = lower value 0.881 | S. cerevisiae deletion strains, locus YER133W, strain GLC7, stronger effect = lower value 0.941 | S. cerevisiae deletion strains, locus YFL009W, strain cdc4, stronger effect = lower value 0.988 | S. cerevisiae deletion strains, locus YFL029C, strain CAK1, stronger effect = lower value 0.988 | S. cerevisiae deletion strains, locus YFR003C, strain YPI1, stronger effect = lower value 0.99 | S. cerevisiae deletion strains, locus YFR019W, strain FAB1, stronger effect = lower value 0.945 | S. cerevisiae deletion strains, locus YFR028C, strain CDC14, stronger effect = lower value 0.993 | S. cerevisiae deletion strains, locus YGR040W, strain KSS1, stronger effect = lower value 0.94 | S. cerevisiae deletion strains, locus YGR052W, strain FMP48, stronger effect = lower value 1.02 | S. cerevisiae deletion strains, locus YGR092W, strain DBF2, stronger effect = lower value 0.94 | [15] 1.07 | S. cerevisiae deletion strains, locus YHR079C, strain IRE1, stronger effect = lower value 1.04 | S. cerevisiae deletion strains, locus YHR082C, strain KSP1, stronger effect = lower value 1.06 | S. cerevisiae deletion strains, locus YHR205W, strain SCH9, stronger effect = lower value 0.974 | S. cerevisiae deletion strains, locus YIL147C, strain SLN1, stronger effect = lower value 0.98 | S. cerevisiae deletion strains, locus YJL095W, strain BCK1, stronger effect = lower value 1.08 | S. cerevisiae deletion strains, locus YJL128C, strain PBS2, stronger effect = lower value 0.942 | S. cerevisiae deletion strains, locus YJL157C, strain FAR1, stronger effect = lower value 0.928 | S. cerevisiae deletion strains, locus YJR016C, strain ILV3, stronger effect = lower value 1 | S. cerevisiae deletion strains, locus YJR066W, strain TOR1 (second series), stronger effect = lower value 0.937 | S. cerevisiae deletion strains, locus YJR066W, strain TOR1, stronger effect = lower value 1.08 | S. cerevisiae deletion strains, locus YKL048C, strain ELM1, stronger effect = lower value 0.975 | S. cerevisiae deletion strains, locus YKL067W, strain YNK1, stronger effect = lower value 0.946 | S. cerevisiae deletion strains, locus YKL101W, strain HSL1, stronger effect = lower value 0.951 | S. cerevisiae deletion strains, locus YKL193C, strain SDS22, stronger effect = lower value 0.994 | S. cerevisiae deletion strains, locus YKL203C, strain TOR2, stronger effect = lower value 1.03 | S. cerevisiae deletion strains, locus YLR113W, strain HOG1, stronger effect = lower value 1 | S. cerevisiae deletion strains, locus YLR133W, strain CKI1, stronger effect = lower value 0.978 | S. cerevisiae deletion strains, locus YLR403W, strain SFP1, stronger effect = lower value 0.967 | S. cerevisiae deletion strains, locus YML070W, strain DAK1, stronger effect = lower value 0.914 | S. cerevisiae deletion strains, locus YMR001C, strain CDC5, stronger effect = lower value 0.993 | S. cerevisiae deletion strains, locus YMR205C, strain PFK2 (second series), stronger effect = lower value 0.95 | S. cerevisiae deletion strains, locus YMR277W, strain FCP1, stronger effect = lower value 0.999 | S. cerevisiae deletion strains, locus YNL006W, strain LST8, stronger effect = lower value 0.994 | S. cerevisiae deletion strains, locus YNL020C, strain ARK1, stronger effect = lower value 0.961 | S. cerevisiae deletion strains, locus YNL161W, strain CBK1, stronger effect = lower value 0.995 | S. cerevisiae deletion strains, locus YNL183C, strain NPR1, stronger effect = lower value 1.06 | S. cerevisiae deletion strains, locus YNL207W, strain RIO2, stronger effect = lower value 0.987 | S. cerevisiae deletion strains, locus YNL222W, strain SSU72, stronger effect = lower value 0.974 | S. cerevisiae deletion strains, locus YNL307C, strain MCK1 (second series), stronger effect = lower value 0.963 | S. cerevisiae deletion strains, locus YOL078W, strain AVO1, stronger effect = lower value 0.985 | S. cerevisiae deletion strains, locus YOL136C, strain PFK27, stronger effect = lower value 0.939 | S. cerevisiae deletion strains, locus YOR061W, strain CKA2, stronger effect = lower value 0.944 | S. cerevisiae deletion strains, locus YOR119C, strain RIO1, stronger effect = lower value 1.01 | S. cerevisiae deletion strains, locus YOR231W, strain MKK1, stronger effect = lower value 1.03 | S. cerevisiae deletion strains, locus YOR329C, strain SCD5, stronger effect = lower value 0.999 | S. cerevisiae deletion strains, locus YPL031C, strain PHO85, stronger effect = lower value 0.953 | S. cerevisiae deletion strains, locus YPL153C, strain RAD53, stronger effect = lower value 0.945 | S. cerevisiae deletion strains, locus YPL204W, strain HRR25, stronger effect = lower value 0.962 | S. cerevisiae deletion strains, locus YPL209C, strain IPL1, stronger effect = lower value 0.983 | S. cerevisiae deletion strains, locus YPL256C, strain CLN2, stronger effect = lower value 1.05 | S. cerevisiae deletion strains, locus YPR025C, strain CCL1, stronger effect = lower value 0.994 | S. cerevisiae deletion strains, locus YPR106W, strain ISR1, stronger effect = lower value 0.992 | S. cerevisiae deletion strains, locus YPR111W, strain DBF20, stronger effect = lower value 0.981 | S. cerevisiae deletion strains, strain NNK1, stronger effect = lower value 0.988 | S. cerevisiae deletion strains, strain TSCII, stronger effect = lower value 0.999
